Source: PubChem BioAssay (NCI)
The panel holds about 79,000 compounds, 15% with a hit somewhere; the sample as a whole holds those more often. Active and inactive are the calls of the source. Rule as the data show it: active = growth inhibition above about 70%; inactive = the rest.

Tests used:
[1] = NCI Yeast Anticancer Drug Screen. Data for the mec2-1 strain (AID 157); details: S. cerevisiae mec2-1 strain, hits give high values
How it was run: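 Readout is yeast growth inhibition, normalised to vehicle-treated controls, in the mec2-1 strain exposed to compound.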

[2] = NCI Yeast Anticancer Drug Screen. Data for the rad14 strain (AID 159);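 also: 0% = growth of vehicle-treated control cultures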; details: S. cerevisiae rad14 strain growth inhibition, hits give high values
How it was run: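 Growth inhibition vs vehicle controls; genetically altered yeast strain (DNA damage repair defect) treated with test compounds.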

[3] = NCI Yeast Anticancer Drug Screen. Data for the sgs1 mgt1 strain (AID 161);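 also: 0% = growth of cultures given vehicle only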; details: S. cerevisiae sgs1 mgt1 strain, hits give high values
How it was run: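 Percent growth inhibition was derived by comparing compound-exposed mutant yeast with vehicle-exposed cultures. The strain carries alterations in DNA damage repair.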

[4] = NCI Yeast Anticancer Drug Screen. Data for the CLN2oe strain (AID 163);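 also: 0% = growth of vehicle-only control cultures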; details: S. cerevisiae CLN2oe strain, hits give high values
How it was run: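 Values reflect how much compound exposure reduced yeast growth, referenced to vehicle-exposed cells. Assay organism is a strain with a defined genetic change affecting cell-cycle control.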

[5] = NCI Yeast Anticancer Drug Screen. Data for the cln2 rad14 strain (AID 165);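 also: 0% = growth equal to vehicle treated cultures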; details: S. cerevisiae cln2 rad14 strain, hits give high values
How it was run: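 Relative to vehicle controls, growth inhibition of compound-treated cln2 rad14 yeast was recorded.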

[6] = NCI Yeast Anticancer Drug Screen. Data for the bub3 strain (AID 167); details: S. cerevisiae bub3 mutant strain, hits give high values
How it was run: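 Readout: yeast growth inhibition, expressed relative to vehicle-only wells. The test organism is a mutant strain from a panel with lesions in DNA repair or checkpoint genes.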

[7] = NCI Yeast Anticancer Drug Screen. Data for the wt2 strain (AID 169);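 also: 0% = growth of vehicle-treated yeast cultures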; details: S. cerevisiae wt2 strain growth inhibition, hits give high values
How it was run: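 Values express reduction in yeast growth under compound treatment, referenced to vehicle-treated cells.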

[8] = NCI Yeast Anticancer Drug Screen. Data for the mlh1 strain (AID 171);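 also: 0% = growth of vehicle-treated control cultures of the same strain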; details: S. cerevisiae mlh1 strain growth inhibition, hits give high values
How it was run: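 Steps: expose the defined-mutant yeast strain to compound; expose a parallel culture to vehicle; measure growth; express compound effect as inhibition relative to the vehicle culture.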

[9] = NCI Yeast Anticancer Drug Screen. Data for the sgs1 strain (AID 173);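 also: 0% = growth of vehicle-only control cultures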; details: S. cerevisiae sgs1 mutant, hits give high values
How it was run: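 Treat defined-mutant yeast with compound; measure growth; calculate inhibition relative to vehicle-treated cells.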

[10] = NCI Yeast Anticancer Drug Screen. Data for the mlh1 rad18 strain (AID 175); details: S. cerevisiae mlh1 rad18 strain growth inhibition, hits give high values
How it was run: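 Test agents were incubated with a yeast strain of defined genotype (DNA damage repair defect). Inhibition of growth was derived by comparison with vehicle-exposed cultures.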

[11] = NCI Yeast Anticancer Drug Screen. Data for the rad18 strain (AID 177); details: S. cerevisiae rad18 mutant growth inhibition, hits give high values
How it was run: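 A genetically defined yeast mutant impaired in DNA damage repair was treated with test compounds, then its growth was measured against cultures receiving vehicle alone.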

[12] = NCI Yeast Anticancer Drug Screen. Data for the rad52 strain (AID 147);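 also: 0% = growth of vehicle-treated control cultures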; details: S. cerevisiae rad52 mutant growth inhibition, hits give high values
How it was run: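 Screen used a yeast mutant impaired in DNA repair. After compound exposure, growth was measured. Values reflect inhibition compared with vehicle-treated cells.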

[13] = NCI Yeast Anticancer Drug Screen. Data for the wt1 strain (AID 149);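 also: 0% = growth of vehicle-treated wt1 cultures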; details: S. cerevisiae wt1 strain (SPY 50644) growth inhibition, hits give high values
How it was run: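 Growth inhibition read against vehicle controls after compound exposure of the wt1 yeast strain.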

[14] = NCI Yeast Anticancer Drug Screen. Data for the rad50EPP+ strain (AID 151);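 also: 0% = growth of vehicle-treated control cultures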; details: S. cerevisiae rad50 mutant strain, hits give high values
How it was run: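 Exposing the rad50EPP+ strain to each compound, growth was compared with vehicle-only cultures to give inhibition.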

[15] = NCI Yeast Anticancer Drug Screen. Data for the mgt1 strain (AID 153); details: S. cerevisiae mgt1 mutant growth inhibition, hits give high values
How it was run: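 Genetically defined yeast (mgt1) treated with compound; inhibition of growth expressed against vehicle-treated controls.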

[16] = NCI Yeast Anticancer Drug Screen. Data for the rad50 strain (AID 155);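 also: 0% = growth of vehicle-only cultures of the same strain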; details: S. cerevisiae rad50 strain growth inhibition, hits give high values
How it was run: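 Readout: growth inhibition relative to vehicle-treated cultures. Compound exposure was carried out in a genetically defined yeast strain deficient in DNA damage repair.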

[17] = at 5.0 µM (retest, dose inferred, filed as 0.5)
[18] = at 50.0 µM (retest, dose inferred, filed as 5.0)

Measured: growth inhibition

O=C1C=CC(=Nc2ccc3c(c2)Cc2cc(NC(=O)C(F)(F)F)ccc2-3)O1
active: [1]; [17] 88% | [1]; [18] 95% | [1]; at 50.0 µM 96% | [1]; at 100.0 µM 96% | [2]; at 100.0 µM 98% | [3]; [18] 97% | [3]; at 50.0 µM 98.3% | [4]; at 100.0 µM 96% | [5]; [18] 93% | [6]; [18] 96% | [6]; at 50.0 µM 87.7% | [6]; at 100.0 µM 96% | [7]; at 100.0 µM 98% | [8]; at 100.0 µM 98% | [9]; at 100.0 µM 98% | [10]; [17] 79% | [10]; [18] 94% | [10]; at 50.0 µM 98.3% | [11]; at 100.0 µM 96%
inactive: [1]; at 11.0 µM 28% | [1]; at 33.0 µM 48% | [2]; at 1.2 µM 6% | [2]; at 3.7 µM 15% | [2]; at 11.0 µM 32% | [2]; at 33.0 µM 62% | [3]; [17] 51% | [4]; at 1.2 µM -4% | [4]; at 3.7 µM 1% | [4]; at 11.0 µM 10% | [4]; at 33.0 µM 23% | [5]; [17] 7% | [5]; at 50.0 µM 3.55% | [6]; at 1.2 µM -7% | [6]; at 3.7 µM -6% | [6]; [17] 25% | [6]; at 11.0 µM 0% | [6]; at 33.0 µM 13% | [7]; at 1.2 µM 1% | [7]; at 3.7 µM 3% | [7]; at 11.0 µM 15% | [7]; at 33.0 µM 26% | [8]; at 1.2 µM 3% | [8]; at 3.7 µM 9% | [8]; at 11.0 µM 22% | [8]; at 33.0 µM 39% | [9]; at 1.2 µM 7% | [9]; at 3.7 µM 15% | [9]; at 11.0 µM 34% | [9]; at 33.0 µM 63% | [11]; at 1.2 µM 4% | [11]; at 3.7 µM 13% | [11]; at 11.0 µM 32% | [11]; at 33.0 µM 57%

O=C1C=CC(=C(c2ccccc2)c2ccccc2)c2ccccc21
inactive: [12]; at 1.2 µM 6% | [12]; at 3.7 µM 3% | [12]; at 11.0 µM -4% | [12]; at 33.0 µM 4% | [12]; at 100.0 µM 0% | [13]; at 1.2 µM 0% | [13]; at 3.7 µM 1% | [13]; at 11.0 µM 1% | [13]; at 33.0 µM 2% | [13]; at 100.0 µM 4% | [14]; at 1.2 µM 9% | [14]; at 3.7 µM 7% | [14]; at 11.0 µM 2% | [14]; at 33.0 µM 15% | [14]; at 100.0 µM 8% | [15]; at 1.2 µM 0% | [15]; at 3.7 µM 0% | [15]; at 11.0 µM -1% | [15]; at 33.0 µM -1% | [15]; at 100.0 µM 2% | [16]; at 1.2 µM 7% | [16]; at 3.7 µM 7% | [16]; [17] 25% | [16]; at 11.0 µM -1% | [16]; at 33.0 µM 8% | [16]; at 50.0 µM -6.5% | [16]; at 100.0 µM 10% | [1]; at 1.2 µM 0% | [1]; at 3.7 µM -1% | [1]; [17] -1% | [1]; at 11.0 µM 1% | [1]; at 33.0 µM -1% | [1]; at 50.0 µM 15.1% | [1]; at 100.0 µM 2% | [2]; at 1.2 µM 5% | [2]; at 3.7 µM 2% | [2]; at 11.0 µM -2% | [2]; at 33.0 µM 1% | [2]; at 100.0 µM -2% | [3]; [17] 43% | [3]; at 50.0 µM 6.15% | [4]; at 1.2 µM -1% | [4]; at 3.7 µM -3% | [4]; at 11.0 µM -9% | [4]; at 33.0 µM -8% | [4]; at 100.0 µM -9% | [5]; [17] 25% | [5]; at 50.0 µM -44.3% | [6]; at 1.2 µM 0% | [6]; at 3.7 µM 1% | [6]; [17] 53% | [6]; at 11.0 µM 3% | [6]; at 33.0 µM 9% | [6]; at 50.0 µM 25.1% | [6]; at 100.0 µM 21% | [7]; at 1.2 µM -6% | [7]; at 3.7 µM -4% | [7]; at 11.0 µM 0% | [7]; at 33.0 µM -4% | [7]; at 100.0 µM -3% | [8]; at 1.2 µM 2% | [8]; at 3.7 µM 0% | [8]; at 11.0 µM -3% | [8]; at 33.0 µM 1% | [8]; at 100.0 µM 0% | [9]; at 1.2 µM -11% | [9]; at 3.7 µM -25% | [9]; at 11.0 µM -10% | [9]; at 33.0 µM 10% | [9]; at 100.0 µM 18% | [10]; [17] 69% | [10]; at 50.0 µM 13.2% | [11]; at 1.2 µM 6% | [11]; at 3.7 µM 4% | [11]; at 11.0 µM 1% | [11]; at 33.0 µM 4% | [11]; at 100.0 µM 2%
active: [16]; [18] 91% | [1]; [18] 89% | [3]; [18] 93% | [5]; [18] 86% | [6]; [18] 92% | [10]; [18] 92%

COc1ccc2sc3cccc(NCCN(C)C)c3c(=O)c2c1
inactive: [12]; at 1.2 µM -3% | [12]; at 3.7 µM -3% | [12]; at 11.0 µM -1% | [12]; at 33.0 µM 2% | [12]; at 100.0 µM 27% | [13]; at 1.2 µM 1% | [13]; at 3.7 µM 6% | [13]; at 11.0 µM 3% | [13]; at 33.0 µM 2% | [13]; at 100.0 µM 10% | [14]; at 1.2 µM 6% | [14]; at 3.7 µM 8% | [14]; at 11.0 µM 17% | [14]; at 33.0 µM 25% | [14]; at 100.0 µM 61% | [15]; at 1.2 µM -1% | [15]; at 3.7 µM -3% | [15]; at 11.0 µM -4% | [15]; at 33.0 µM -3% | [15]; at 100.0 µM 15% | [16]; at 1.2 µM 0% | [16]; at 3.7 µM 1% | [16]; [17] -14% | [16]; at 11.0 µM 2% | [16]; at 33.0 µM 7% | [16]; [18] -10% | [16]; at 50.0 µM 25.2% | [16]; at 100.0 µM 31% | [1]; at 1.2 µM 3% | [1]; at 3.7 µM 4% | [1]; [17] -3% | [1]; at 11.0 µM 6% | [1]; at 33.0 µM 9% | [1]; [18] 3% | [1]; at 50.0 µM -4.1% | [1]; at 100.0 µM 12% | [2]; at 1.2 µM -1% | [2]; at 3.7 µM -1% | [2]; at 11.0 µM -1% | [2]; at 33.0 µM 9% | [2]; at 100.0 µM 33% | [3]; [17] -9% | [3]; [18] 38% | [3]; at 50.0 µM 54.6% | [4]; at 1.2 µM -3% | [4]; at 3.7 µM -10% | [4]; at 11.0 µM -4% | [4]; at 33.0 µM -4% | [4]; at 100.0 µM 17% | [5]; [17] 3% | [5]; [18] 6% | [5]; at 50.0 µM 31.6% | [6]; at 1.2 µM -4% | [6]; at 3.7 µM -3% | [6]; [17] 9% | [6]; at 11.0 µM -3% | [6]; at 33.0 µM -1% | [6]; [18] 5% | [6]; at 50.0 µM -4.65% | [6]; at 100.0 µM 1% | [7]; at 1.2 µM 0% | [7]; at 3.7 µM -2% | [7]; at 11.0 µM 0% | [7]; at 33.0 µM -1% | [7]; at 100.0 µM 8% | [8]; at 1.2 µM -1% | [8]; at 3.7 µM 2% | [8]; at 11.0 µM 3% | [8]; at 33.0 µM 4% | [8]; at 100.0 µM 18% | [9]; at 1.2 µM 2% | [9]; at 3.7 µM 1% | [9]; at 11.0 µM 3% | [9]; at 33.0 µM 2% | [9]; at 100.0 µM 16% | [10]; [17] -1% | [10]; [18] -9% | [10]; at 50.0 µM 67.3%
